The record followed here is the supplement of paper PMC7801607.

This assay relates to Plasmodium berghei ANKA liver stage in HepG2-A16-CD81. The assay is described as follows: % inhibition of liver stage parasite viability (luciferase); higher = more inhibition. The note with it: 5 µM; 48 h. The method, then:
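Single-concentration screen of the MMV Pandemic Response Box. P. falciparum NF54 asexual blood stages: pLDH assay, 72 h at 37 °C, 2 and 20 µM, n=2. Stage IV/V gametocytes (NF54): luciferase reporter (NF54-Pfs16-GFP-Luc, 48 h), ATP bioluminescence (24 h) and PrestoBlue (48 h) at 1 and 5 µM, n=1. P. berghei liver stage (luciferase in HepG2-A16-CD81, 48 h post infection) at 5 µM, n=4. All normalised to DMSO and kill controls as % inhibition.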
In the case of `O=C(c1cc(O)nc2ccccc12)N1CCN(c2ccccc2)CC1`, the “% inhibition of liver stage parasite viability” value (“% inhibition” below) is 34.2%.
Turning to `OCCC#Cc1nc(-c2ccc(F)cc2)c(-c2ccncc2)n1CCCc1ccccc1`, the “% inhibition” value is 36.6%.
As to `C[C@@H](c1nc(-c2ccc(C#N)cc2)cs1)[C@](O)(Cn1cncn1)c1ccc(F)cc1F`, the “% inhibition” value is -4.98%.
The result for `O=[N+]([O-])c1cn2c(n1)OC[C@@H](OCc1ccc(OC(F)(F)F)cc1)C2` reads 31.5%.
The value for `Nc1nc(-c2ccccc2)nc2c1ncn2[C@@H]1O[C@H](COS(=O)(=O)NC(=O)c2ccccc2O)[C@@H](O)[C@H]1O` was 2.37%; that for `O=C(N[C@H](Cc1cccc2ccccc12)C(=O)NCCc1c[nH]cn1)C1Cc2ccccc2C1` was 21.8%.
The value for `NC(=O)c1cnccn1` was 14.3%; that for `O=C(NN1C(=O)[C@@H]2C3C=CC([C@H]4C[C@@H]34)[C@@H]2C1=O)c1ccc(C(F)(F)F)cc1` was 26.8%.
As for `O=C(O)C[C@H]1CC[C@H](c2ccc(-c3ccc(Nc4ccc(C(F)(F)F)nc4)cn3)cc2)CC1`, the “% inhibition” value is 39.5%.
`Cc1ccc(N2CCC(CCOc3ccc(S(C)(=O)=O)cc3)CC2)nn1`: the “% inhibition” value worked out at 17.8%.
The result for `COc1ccc(OCc2ccc(COc3c(Cl)cccc3Cl)cc2)c(Cl)c1` reads 33.2%.
The result for `CCOC(=O)N[C@@H]1CC[C@@H]2[C@@H](C1)C[C@H]1C(=O)O[C@H](C)[C@H]1[C@H]2/C=C/c1ccc(-c2cccc(F)c2)cn1` reads 33.5%.
Turning to `CCc1c(OCC2CCC2)c2cc(F)ccc2[nH]c1=O`, the “% inhibition” value amounted to 12.7%.
The value for `Cc1nc(-c2ccc(C3N(C)c4ccc(F)cc4C(=O)N3c3ccccc3)s2)cs1` (stereo not given) was 31.9%; that for `COc1cc(NC(=O)CN2C(=O)NC(c3ccccc3)(c3ccccc3)C2=O)cc(OC)c1` was 9.85%.
The result for `NCC(=O)Nc1ccc(-n2nc(C(F)(F)F)cc2-c2ccc3c(ccc4ccccc43)c2)cc1` reads 20.2%; that for `O=C(NCc1ccccc1Cl)c1cnc2ccccc2n1`, 12.6%; that for `CO[C@@]1(NC(=O)Cc2cccs2)C(=O)N2C(C(=O)O)=C(COC(N)=O)CS[C@@H]21`, 11.5%.
Turning to `CC[C@@H](CO)NCCN[C@@H](CC)CO`, the “% inhibition” value is 32.9%.
The value for `Cc1c[nH]c(=O)nc1NCc1ccccc1` was 18.3%; that for `CN1CCN(c2ccc3[nH]c(-c4ccc5[nH]c(-c6ccc(O)cc6)nc5c4)nc3c2)CC1` was -6.69%; that for `O=[N+]([O-])c1ccc2c(CCc3c[nH]c4ccccc34)c[nH]c2c1` was -60.7%.
Consider `CC(C)(C)c1cc(C(=O)/C(C#N)=N/Nc2cccc(Cl)c2)no1`, for which the “% inhibition” value is 51.5%.
For the compound `OB1OCc2cc(Cl)ccc21`, the “% inhibition” value turned out to be 23.6%.
The value for `CCCCc1ccc(-c2nc(C)c(C(=O)OC)s2)cc1` was -103%; that for `C[Si]1(C)CCN(Cc2cc(-c3ccc(Cl)cc3)n(-c3ccc(Cl)cc3)n2)CC1` was 33.3%.
The value for `O=C1[C@H](CC[C@H](O)c2ccc(F)cc2)[C@@H](c2ccc(O)cc2)N1c1ccc(F)cc1` was 27.4%.
Consider `CCCCCc1ccc(C(=O)NCCn2cc(CCCCCc3cnc(N)[nH]3)nn2)cc1`, for which the “% inhibition” value worked out at 37.7%.
The result for `O=C(c1ccc(F)cc1)N1CCN2C(=O)c3ccccc3C12c1ccccc1` (stereo not given) reads 26%.
Consider `C=C(C)[C@@H]1CC[C@]2(C(=O)O)CC[C@]3(C)[C@H](CC[C@@H]4[C@@]5(C)CC[C@H](O)C(C)(C)[C@@H]5CC[C@]43C)[C@@H]12`, for which the “% inhibition” value was 57%.
Consider `O=C(O)c1sccc1S(=O)(=O)n1ccc2cc(Br)ccc21`, for which the “% inhibition” value stood at 8.54%.
For the compound `COC(=O)Nc1nc2c(C)cccc2[nH]1`, the “% inhibition” value was found to be 3.06%.
As for `N=C(N)c1ccc(COc2ccc(Cl)cc2)cc1`, the “% inhibition” value is -17.2%.
In the case of `O=[N+]([O-])c1cn(Cc2nc(O)nc(O)c2Br)cn1`, the “% inhibition” value is 19.1%.
The result for `Nc1nc(O)c2ncn(COCCO)c2n1` reads 26.7%; that for `COCCn1cnc2c(=O)[nH]c(Nc3ccccc3)nc21`, 7.54%.
The value for `CCc1ccc(C2CC(C(F)(F)F)n3ncc(C(=O)NCc4ccc(OC)cc4)c3N2)cc1` (stereo not given) was 32.1%; that for `CC(C)(C)NC(=O)[C@@H]1CN(Cc2cnc3occc3c2)CCN1C[C@@H](O)C[C@@H](Cc1ccccc1)C(=O)N[C@H]1c2ccccc2C[C@H]1O` was 36%; that for `COc1ccc(COc2cc3oc(=O)c4cc(C(C)O)ccc4c3cc2OC)cc1` (stereo not given) was 8.21%.
The value for `Cc1cc(NS(=O)(=O)c2ccc(-c3ccc(F)cc3F)cc2)no1` was 43.5%.
